The source made the active and inactive calls. Rule for the calls: active = hit-call score of the fitted dose curve at least 0.9, where 1 is the maximum; inactive = score below 0.9.

This test is described as follows: CCTE_Deisenroth_DEVTOX-GLR_legacy_CellCount: (Legacy) Viability Assessment in CCTE's DevTox GLR-Endo Assay, Deisenroth Lab (AID 2284331). Conditions: actives raise or lower the signal. Summed up:
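Human pluripotent RUES2-GLR cells differentiated 48 h with two 24-h-interval exposures, 10-point 1 nM–200 uM series, 0.2% DMSO. Fixed nuclei counted by high-content imaging (5 fields/well); bidirectional fit vs DMSO, n≥4.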
Take `Cn1c(=O)c2c(ncn2C)n(C)c1=O`: the call was inactive.

As for `Nc1nc2ncc(CNc3ccc(C(=O)N[C@@H](CCC(=O)O)C(=O)O)cc3)nc2c(=O)[nH]1`, the call was inactive.

On to `C[C@](N)(Cc1ccc(O)c(O)c1)C(=O)O`, for which the call was inactive.

As to `NC(=O)NO`, the AC50 is 64.7 µM (active).

For `CC[C@H](C)C(=O)O[C@H]1C[C@@H](C)C=C2C=C[C@H](C)[C@H](CC[C@@H]3C[C@@H](O)CC(=O)O3)[C@H]21`, the half-maximal activity concentration (AC50) is 2.83 µM (active).

In the case of `O=C(O)c1cc(N=Nc2ccc(S(=O)(=O)Nc3ccccn3)cc2)ccc1O`, the compound was called inactive.

With `O=C1CCC(N2C(=O)c3ccccc3C2=O)C(=O)N1` (configuration not stated), the result was inactive.

For the origin of these results see PubChem BioAssay (EPA / NIEHS).
